Assay [1] deals with Human papillomavirus type 1a protein E7 (residues 44-93). The assay is described as follows: small molecules binding HPV E7 44-93 – biochemical, small-molecule microarray, residues 44-93, 635 nm fluorescence, primary screen (AID 1108).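 Further: E7 fragment applied at 1 µg/mL in TBST for 1 h at 4 C; score combines spot fluorescence with its signal to noise ratio.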 To be noted: fluorescence 635 nm, higher = more signal.
Assay [2] is described as follows: hepatitis C replication reporter changes, two-sided – Huh7 cells, luciferase reporter, HCV replication inhibitor project, primary screen (AID 1109).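 Further: huh7 hepatoma cells harbouring a luciferase neomycin HCV replicon reporter; luciferase luminescence as measure of HCV replicon replication; test concentration not given here.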 To be noted: Huh7 HCV replicon luciferase reporter, 48 h; higher = more signal.
Assay [3] addresses Left-right determination factor 2 (Homo sapiens) (UniProt O00292). The assay is described as follows: small molecules binding LEFTY2 protein – biochemical, small-molecule microarray, 635 nm fluorescence scan, primary screen (AID 1110). To be noted: higher = more signal.
For assay [4], the target named is Calmodulin-1 (Homo sapiens) (UniProt P0DP23). The assay is described as follows: small molecules binding calmodulin-1 with EGTA – biochemical, small-molecule microarray, Cy5-labelled CALM1, profiling panel (AID 1111).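 Further: labelled calmodulin applied in Tris saline Tween buffer holding calcium plus EGTA and DTT.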 Conditions: Cy5-CALM1 binding fluorescence, higher = more signal.
Assay [5] has the same target. The assay is described as follows: small molecules binding Ca-loaded calmodulin-1 – biochemical, small-molecule microarray, Cy5-labelled CALM1, plus calcium, artefact control for SMM control-protein annotation, profiling panel (AID 1112).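 Further: score merges spot fluorescence with signal to noise from triplicate slides.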 Conditions: Cy5-CALM1 binding fluorescence, higher = more signal.
Assay [6] can be described thus: probe aWnt5a binding to arrayed compounds – biochemical, biotinylated probe, 635/667 nm fluorescence, primary screen (AID 1113).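 Further: score merges 667 nm fluorescence intensity with signal-to-noise per printed feature.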 Conditions: small-molecule microarray, higher = more signal.
A short description of assay [7]: probe aShh binding to arrayed compounds – biochemical, biotinylated probe, 635/667 nm fluorescence, primary screen (AID 1114).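 Further: probe is biotin-labelled aShh protein from a stem cell growth factor screen; measures binding of labelled protein to compounds printed on the slide; score merges feature fluorescence at 667 nm with signal-to-noise.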 To be noted: small-molecule microarray, higher = more signal.
A short description of assay [8]: probe aNog binding to arrayed compounds – biochemical, biotinylated probe, 635/667 nm fluorescence, primary screen (AID 1115).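 Further: probe is biotinylated aNog protein used at 0.15 µg/mL for 1 h at 4 C; z-score combines 667 nm fluorescence of each spot with its signal to noise.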 Conditions: small-molecule microarray, higher = more signal.
For assay [9], the target named is Torsin-1A-interacting protein 1 (Homo sapiens) (UniProt Q5JTV8). Put plainly: compound microarray binding of lysate hLAP1 – cell lysate, small-molecule microarray, COS7 lysate, 635/667 nm fluorescence, primary screen (AID 1116). Conditions: 635 nm fluorescence, higher = more signal.
In assay [10] the target is Alpha-bungarotoxin (Bungarus multicinctus) (UniProt P60615). Put plainly: compounds binding labelled alpha-BTX control protein – biochemical, small-molecule microarray, Alexa647 label, 635/667 nm fluorescence, artefact control for SMM control protein annotation, profiling panel (AID 1117). To be noted: alpha-BTX-A647 binding fluorescence, higher = more signal.
Another assay has as its target Albumin (Bos taurus) (UniProt P02769). Put plainly: compounds binding labelled BSA control protein – biochemical, small-molecule microarray, Alexa647 label, 635/667 nm fluorescence, artefact control for SMM control protein annotation, profiling panel (AID 1118).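 Further: score merges 667 nm emission intensity and signal-to-noise per printed compound spot.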 To be noted: BSA-A647 binding, fluorescence 635 nm, higher = more signal.
Assay [11] can be described thus: probe aXIP binding to arrayed compounds – biochemical, NeuroSMM set, 635/667 nm fluorescence, primary screen (AID 1119).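 Further: probe is the protein aXip251-270 applied at 1 µg/mL to compound-printed slides; binding of probe to printed compounds measured as 667 nm fluorescence plus signal to noise.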 To be noted: small-molecule microarray, higher = more signal, called active from +8 up or from −8 down.
Assay [12] is described as follows: probe aNOTCH3 binding on compound microarray – biochemical, small-molecule microarray, 635/667 nm fluorescence, primary screen (AID 1120).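 Further: probe is a biotin-tagged antibody raised against NOTCH3 rather than NOTCH3 protein; score merges spot fluorescence near 667 nm with spot signal to noise.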 Conditions: higher = more signal.
Assay [13] in a line: probe aNOTCH2 binding on compound microarray – biochemical, small-molecule microarray, 635/667 nm fluorescence, primary screen (AID 1121).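 Further: score merges feature fluorescence read at 667 nm with its signal to noise.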 To be noted: higher = more signal.
The target in assay [14] is Carbonic anhydrase 2 (Homo sapiens) (UniProt P00918). The assay is described as follows: compounds binding carbonic anhydrase 2 – biochemical, small-molecule microarray, Alexa647-labelled CAII, profiling panel (AID 1122). To be noted: CAII-A647 binding fluorescence, higher = more signal.
Assay [15] is described as follows: COS7 lysate on small-molecule microarray, probe aHis, 635 nm (AID 1123).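 Further: z-score combines 667nm fluorescence intensity with signal-to-noise per printed compound spot.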 Conditions: COS7 cell lysate, fluorescence, higher = more signal.
A short description of assay [16]: probe aLAP1 signal on lysate-treated microarray – cell lysate, small-molecule microarray, COS7 lysate, primary screen (AID 1124).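 Further: lysate comes from COS7 cells expressing LAP1 and is applied at 0.3 µg/mL; score merges spot fluorescence near 667 nm with signal-to-noise over triplicate slides.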 Conditions: probe aLAP1, fluorescence, higher = more signal.
For the next assay, the system named is Sam68 (KHDRBS1). Put plainly: compounds binding KHDRBS1 protein – biochemical, small-molecule microarray, 635 nm fluorescence, primary screen (AID 1125).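 Further: score merges 667 nm channel intensity with signal to noise over triplicate slides.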 Conditions: higher = more signal.
For assay [17], the system named is Chordin-like protein 2 (CHRDL2). The assay is described as follows: compounds binding chordin-like 2 – biochemical, small-molecule microarray, 635 nm fluorescence, primary screen (AID 1126).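 Further: printed compound slides probed with Chrdl2 protein at 4 µg/mL for 1 h at 4 C; score merges 667 nm emission intensity with signal to noise over three replicate slides.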 Conditions: fluorescence 635 nm, higher = more signal.
Assay [18] concerns the target Concanavalin-A (Canavalia ensiformis) (UniProt P02866). Put plainly: compounds binding concanavalin A lectin – biochemical, small-molecule microarray, Alexa647 label, 635 nm, artefact control for SMM control protein annotation, primary screen (AID 1127).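 Further: z combines 667 nm emission intensity with signal-to-noise across three replicate slides.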 To be noted: ConA-A647 binding fluorescence, higher = more signal.

Active and inactive are the calls of the source.

Sequence of Concanavalin-A (Canavalia ensiformis) (P02866 whole entry, looked up): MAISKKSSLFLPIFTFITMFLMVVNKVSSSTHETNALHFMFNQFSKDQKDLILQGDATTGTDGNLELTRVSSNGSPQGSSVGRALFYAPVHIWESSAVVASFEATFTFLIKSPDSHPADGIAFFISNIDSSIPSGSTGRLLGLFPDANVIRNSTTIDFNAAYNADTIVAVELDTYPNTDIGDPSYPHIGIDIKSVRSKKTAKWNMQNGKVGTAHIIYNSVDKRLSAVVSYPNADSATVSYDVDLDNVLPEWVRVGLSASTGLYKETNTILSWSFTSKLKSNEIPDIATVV
Sequence of Albumin (Bos taurus) (P02769 whole entry, looked up): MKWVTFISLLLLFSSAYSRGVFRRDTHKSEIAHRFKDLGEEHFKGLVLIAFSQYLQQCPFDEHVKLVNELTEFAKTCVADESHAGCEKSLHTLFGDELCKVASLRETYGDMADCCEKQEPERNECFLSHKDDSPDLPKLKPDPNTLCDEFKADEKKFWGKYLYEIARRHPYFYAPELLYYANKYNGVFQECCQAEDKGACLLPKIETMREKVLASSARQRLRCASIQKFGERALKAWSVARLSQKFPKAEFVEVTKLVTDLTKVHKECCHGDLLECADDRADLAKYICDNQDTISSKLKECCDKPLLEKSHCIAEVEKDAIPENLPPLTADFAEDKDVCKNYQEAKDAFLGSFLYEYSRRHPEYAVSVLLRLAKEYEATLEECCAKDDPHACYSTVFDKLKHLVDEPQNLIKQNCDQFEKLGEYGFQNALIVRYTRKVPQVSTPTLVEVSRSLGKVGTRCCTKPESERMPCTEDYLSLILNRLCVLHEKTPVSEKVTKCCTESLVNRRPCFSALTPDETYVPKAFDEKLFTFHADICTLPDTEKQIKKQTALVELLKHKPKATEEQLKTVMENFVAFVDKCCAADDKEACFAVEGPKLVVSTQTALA
Sequence of Torsin-1A-interacting protein 1 (Homo sapiens) (Q5JTV8 whole entry, looked up): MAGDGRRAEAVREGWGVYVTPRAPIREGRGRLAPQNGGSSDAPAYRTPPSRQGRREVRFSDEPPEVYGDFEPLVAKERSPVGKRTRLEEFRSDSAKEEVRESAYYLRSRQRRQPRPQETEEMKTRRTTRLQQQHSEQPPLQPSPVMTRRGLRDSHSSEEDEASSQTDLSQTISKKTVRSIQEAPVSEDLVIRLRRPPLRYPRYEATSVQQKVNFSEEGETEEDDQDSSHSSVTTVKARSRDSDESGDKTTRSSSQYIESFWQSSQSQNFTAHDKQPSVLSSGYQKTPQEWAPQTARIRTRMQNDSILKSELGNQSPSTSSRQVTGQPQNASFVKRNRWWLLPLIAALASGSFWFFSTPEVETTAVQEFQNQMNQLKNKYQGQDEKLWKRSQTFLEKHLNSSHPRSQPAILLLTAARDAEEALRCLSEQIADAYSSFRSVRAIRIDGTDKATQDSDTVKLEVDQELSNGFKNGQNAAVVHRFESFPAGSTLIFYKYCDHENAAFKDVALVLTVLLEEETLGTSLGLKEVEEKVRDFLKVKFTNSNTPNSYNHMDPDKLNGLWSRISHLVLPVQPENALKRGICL
Sequence of Left-right determination factor 2 (Homo sapiens) (O00292 whole entry, looked up): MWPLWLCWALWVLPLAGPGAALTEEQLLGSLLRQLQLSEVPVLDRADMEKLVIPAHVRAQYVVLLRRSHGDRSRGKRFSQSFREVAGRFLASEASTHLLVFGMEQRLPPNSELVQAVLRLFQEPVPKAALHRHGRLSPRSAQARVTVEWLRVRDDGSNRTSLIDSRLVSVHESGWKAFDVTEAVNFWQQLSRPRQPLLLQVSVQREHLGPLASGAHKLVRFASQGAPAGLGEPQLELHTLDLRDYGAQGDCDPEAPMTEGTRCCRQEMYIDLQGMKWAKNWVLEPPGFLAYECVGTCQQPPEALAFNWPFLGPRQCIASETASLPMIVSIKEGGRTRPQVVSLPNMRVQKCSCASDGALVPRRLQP
Sequence of Alpha-bungarotoxin (Bungarus multicinctus) (P60615 whole entry, looked up): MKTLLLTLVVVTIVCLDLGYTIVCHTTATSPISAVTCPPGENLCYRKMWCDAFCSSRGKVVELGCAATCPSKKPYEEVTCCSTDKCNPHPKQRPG

With `CO[C@H]1COC(=O)[C@H](C)COC(=O)[C@@H](OCc2ccccc2)C=C[C@@H]1C`, the composite z-score was -0.0848 in [1]; 0.328 in [3]; -0.46 in assay [4]; -0.726 in assay [5]; -0.123 in assay [6]; -0.0769 in assay [7]. Besides, the composite z-score in assay [8] is -0.379; in [9], -0.149; in assay [10], -0.281; with Albumin (Bos taurus), 0.0996; in [12], -0.141; in [13], -0.12. Further, the composite z-score in assay [14] was -0.342; in assay [15] it was -0.051; in [16], -0.181; in the assay on Sam68 (KHDRBS1) it was 0.207; in [17] it was 0.225; in assay [18], 0.233. Moreover, the z-score in assay [2] is -0.0886. In addition, the composite Z-score in [11] is 0.976 (inactive).

For the compound `CON=C(C)CCN1CCCCc2nc(C)c(C)cc21`, the composite z-score in assay [1] was -0.111; in assay [3], 0.679; in assay [4] it was -0.327; in assay [5], -0.817; in assay [6], 0.11; in assay [7] it was -0.147. The composite z-score is -0.337 in assay [8]; 0.445 in assay [9]; -0.0996 in assay [10]; -0.16 with Albumin (Bos taurus); 0.245 in [12]; 0.0207 in assay [13]. Moreover, the composite z-score in assay [14] was 0.53; in assay [15] it was -0.0845; in [16], -0.244; in the assay with Sam68 (KHDRBS1), 0.119; in assay [17], 0.873; in assay [18], -0.116. The z-score in assay [2] is -0.319. Besides, in assay [11], the composite Z-score is 0.414 (inactive).

`CC(C)[C@@H](OCc1ccccc1)[C@H](C)C=NOC[C@@H](O)[C@H]1O[C@@H]2OC(C)(C)O[C@@H]2[C@H]1O`: the composite z-score in assay [1] was 0.436; in assay [3] it was 0.413; in assay [4], 0.178; in assay [5] it was -0.606; in assay [6] it was -0.15; in assay [7], -0.634. Also, the composite z-score in assay [8] is 0.848; in assay [9], 0.145; in assay [10], 0.278; in the assay with Albumin (Bos taurus), 0.0762; in assay [12], -0.0014; in [13] it was -0.147. Further, the composite z-score in assay [14] was -0.0043; in assay [15], 0.223; in assay [16], 0.614; with Sam68 (KHDRBS1), 0.574; in assay [17] it was 0.314; in [18], 1.07. This compound yielded a z-score in assay [2] of -1.75. Besides, the composite Z-score in assay [11] is 0.528 (inactive).

Regarding `CCOC(=O)NN=C1C[C@@H](O)[C@@H](O)[C@@H]2[C@@H]3C(=O)N(CC)C(=O)[C@@H]3CC[C@H]12`, the composite z-score in assay [1] was -0.307; in assay [3] it was 0.346; in [4], -0.317; in assay [5] it was -0.325; in [6], -0.176; in [7], -0.0813. Besides, the composite z-score in assay [8] is -0.244; in assay [9] it was 0.0626; in assay [10] it was -0.113; with Albumin (Bos taurus) it was 0.541; in assay [12], -0.0879; in [13], -0.126. Also, the composite z-score in [14] is 0.448; in [15], 0.0053; in [16], -0.0396; in the assay on Sam68 (KHDRBS1), -0.221; in assay [17] it was 0.202; in assay [18], 0.173. The z-score in assay [2] turned out to be 0.276. The composite Z-score in assay [11] was -0.415 (inactive).

Regarding `CCOC(=O)[C@H](Cc1ccccc1)NC(=O)CCC1CC(OC(=O)NCc2cccc3ccccc23)CC2(CCCC(COC(=O)NCCc3ccc(Cl)cc3)O2)O1` (stereo not given in full), the composite z-score in assay [1] is 1.02; in assay [3] it was 0.366; in assay [4] it was 1.14; in [5], -0.369; in assay [6], -0.0738; in [7] it was -0.153. Besides, the composite z-score is 0.793 in [8]; 0.289 in assay [9]; 0.429 in assay [10]; 0.278 with Albumin (Bos taurus); -0.296 in assay [12]; -0.203 in [13]. In addition, the composite z-score in assay [14] is 0.349; in [15], 0.37; in assay [16], -0.126; with Sam68 (KHDRBS1) it was 1.08; in [17], 0.253; in assay [18], 1.03. In assay [2], this compound yielded a z-score of 0.246. In addition, the composite Z-score in assay [11] is -0.413 (inactive).

Turning to `CC(C)CON=C1C[C@@H](O)[C@@H](O)[C@@H]2[C@@H]3C(=O)N(Cc4ccccc4)C(=O)[C@@H]3CC[C@H]12`, the composite z-score in [1] was -0.106; in assay [3] it was 0.623; in assay [4] it was -0.144; in assay [5], -0.414; in assay [6], -0.0107; in assay [7] it was -0.324. The composite z-score is -0.169 in [8]; 0.163 in assay [9]; 0.506 in [10]; 0.428 with Albumin (Bos taurus); -0.0679 in assay [12]; -0.122 in [13]. For the same compound, the composite z-score is 0.0889 in [14]; 0.211 in assay [15]; -0.366 in assay [16]; 0.51 with Sam68 (KHDRBS1); 0.447 in [17]; 0.321 in [18]. The compound also gave a z-score in assay [2] of -1.14. Also, the composite Z-score in assay [11] was -0.288 (inactive).

The values are drawn from PubChem BioAssay.
